Results: PubChem BioAssay (EPA / NIEHS)
More than one record can exist for a structure, and the calls need not agree. Activity calls are given as the source filed them. The calls were made as follows: active = hit-call score of the fitted dose curve at least 0.9, where 1 is the maximum; inactive = score below 0.9.

Assays:
[1] = read-out: serum amyloid A (SAA), SAA1 (gene 6288); assay: BSK_CASM3C_SAA: BioMAP Diversity Plus: CASM3C Assay for serum amyloid A (SAA) Biomarker Activity (AID 2283049); details: primary human coronary artery smooth muscle cells; actives raise or lower the signal
[2] = BSK_CASM3C_SRB: Viability Assessment in the BioMAP Diversity Plus: CASM3C Assay (AID 2283050); details: primary human coronary artery smooth muscle cells;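 also: cells exposed to compound for 24 h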
[3] = read-out: Thrombomodulin, THBD (gene 7056); assay: BSK_CASM3C_Thrombomodulin: BioMAP Diversity Plus: CASM3C Assay for Thrombomodulin Biomarker Activity (AID 2283051); details: primary human coronary artery smooth muscle cells; actives raise or lower the signal;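 also: thrombomodulin protein level measured by ELISA 24 h after dosing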
[4] = read-out: Tissue Factor, F3 (gene 2152); assay: BSK_CASM3C_TissueFactor: BioMAP Diversity Plus: CASM3C Assay for Tissue Factor Biomarker Activity (AID 2283052); details: primary human coronary artery smooth muscle cells; actives raise or lower the signal;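 also: cell surface tissue factor protein level read by ELISA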
[5] = read-out: Interferon-gamma inducible Protein 10 (IP10), CXCL10 (gene 3627); assay: BSK_hDFCGF_IP10: BioMAP Diversity Plus: hDFCGF Assay for Interferon-gamma inducible Protein 10 (IP10) Biomarker Activity (AID 2283053); details: primary human foreskin fibroblasts; actives raise or lower the signal
Procedure, shortened: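 Chemical-treated human skin fibroblasts (primary) were sampled at 24 h for IP-10 by ELISA. Both increases and decreases relative to DMSO were scored.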

[6] = read-out: Urokinase-type plasminogen activator receptor (uPAR), PLAUR (gene 5329); assay: BSK_CASM3C_uPAR: BioMAP Diversity Plus: CASM3C Assay for Urokinase-type plasminogen activator receptor (uPAR) Biomarker Activity (AID 2283054); details: primary human coronary artery smooth muscle cells; actives raise or lower the signal;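 also: cell-surface uPAR protein level quantified by ELISA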
[7] = read-out: Vascular cell adhesion molecule 1 (VCAM1), VCAM1 (gene 7412); assay: BSK_CASM3C_VCAM1: BioMAP Diversity Plus: CASM3C Assay for Vascular cell adhesion molecule 1 (VCAM1) Biomarker Activity (AID 2283055); details: primary human coronary artery smooth muscle cells; actives raise or lower the signal;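 also: VCAM-1 protein level quantified by ELISA on the cells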
[8] = read-out: Collagen III, COL3A1 (gene 1281); assay: BSK_hDFCGF_CollagenIII: BioMAP Diversity Plus: hDFCGF Assay for Collagen III Biomarker Activity (AID 2283056); details: primary human foreskin fibroblasts; actives raise or lower the signal
Procedure, shortened: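 ELISA read-out of collagen III from human skin fibroblast cultures sampled 24 h post-dosing. Values were derived by bidirectional fitting relative to the DMSO vehicle control.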

[9] = read-out: Epidermal growth factor receptor (EGFR), EGFR (gene 1956); assay: BSK_hDFCGF_EGFR: BioMAP Diversity Plus: hDFCGF Assay for Epidermal growth factor receptor (EGFR) Biomarker Activity (AID 2283057); details: primary human foreskin fibroblasts; actives raise or lower the signal
Procedure, shortened: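 Cell-based multiplexed assay in primary human foreskin fibroblasts. EGFR is read by ELISA 24 h after treatment and compared with DMSO controls.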

[10] = read-out: Interleukin-8 (IL8), CXCL8 (gene 3576); assay: BSK_hDFCGF_IL8: BioMAP Diversity Plus: hDFCGF Assay for Interleukin-8 (IL8) Biomarker Activity (AID 2283058); details: primary human foreskin fibroblasts; actives raise or lower the signal
Procedure, shortened: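 Cells used are human skin primary fibroblasts. Chemical is added, cultures run 24 h, then IL-8 is quantified by ELISA, and gain or loss versus DMSO control is fitted in both directions.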

[11] = BSK_hDFCGF_Proliferation: Cell Proliferation Assessment in the BioMAP Diversity Plus: hDFCGF Assay (AID 2283059); details: primary human foreskin fibroblasts;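 also: curves fitted for both rise and fall of signal versus DMSO baseline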
Procedure, shortened: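 Total protein read at 560 nm after 0.1% SRB staining of TCA-fixed human skin fibroblasts, […]. Activity is fitted in both directions relative to DMSO as baseline.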

[12] = read-out: Macrophage colony-stimulating factor (MCSF), CSF1 (gene 1435); assay: BSK_hDFCGF_MCSF: BioMAP Diversity Plus: hDFCGF Assay for Macrophage colony-stimulating factor (MCSF) Biomarker Activity (AID 2283060); details: primary human foreskin fibroblasts; actives raise or lower the signal
Procedure, shortened: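 Primary human foreskin fibroblasts dosed with chemical; 24 h later, M-CSF quantified by ELISA; curves fitted in both directions vs DMSO negative control.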

[13] = BSK_hDFCGF_SRB: Viability Assessment in the BioMAP Diversity Plus: hDFCGF Assay (AID 2283061); details: primary human foreskin fibroblasts;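 also: cells exposed to compound for 24 h before the read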
Procedure, shortened: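 Readout is SRB absorbance at 560 nm, reflecting total protein in parallel cultures of human foreskin fibroblasts harvested 24 h after chemical dosing. Activity was fitted bidirectionally relative to DMSO.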

[14] = read-out: TIMP metallopeptidase inhibitor 1 (TIMP1), TIMP1 (gene 7076); assay: BSK_hDFCGF_TIMP1: BioMAP Diversity Plus: hDFCGF Assay for TIMP metallopeptidase inhibitor 1 (TIMP1) Biomarker Activity (AID 2283062); details: primary human foreskin fibroblasts; actives raise or lower the signal
Procedure, shortened: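 Human skin fibroblasts (primary), hDFCGF system; compound exposure 24 h; TIMP-1 by ELISA; bidirectional fit vs DMSO negative control; overt cytotoxicity by SRB in parallel wells.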

[15] = read-out: Monokine induced gamma interferon (MIG), CXCL9 (gene 4283); assay: BSK_hDFCGF_MIG: BioMAP Diversity Plus: hDFCGF Assay for Monokine induced gamma interferon (MIG) Biomarker Activity (AID 2283063); details: primary human foreskin fibroblasts; actives raise or lower the signal
Procedure, shortened: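 Chemicals were added to primary human foreskin fibroblast cultures, which were sampled 24 h later. MIG levels were then quantified by ELISA and responses fitted in both directions relative to DMSO.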

[16] = read-out: Matrix Metallopeptidase 1 (MMP1), MMP1 (gene 4312); assay: BSK_hDFCGF_MMP1: BioMAP Diversity Plus: hDFCGF Assay for Matrix Metallopeptidase 1 (MMP1) Biomarker Activity (AID 2283064); details: primary human foreskin fibroblasts; actives raise or lower the signal
Procedure, shortened: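 MMP1 levels quantified by ELISA 24 h after dosing human dermal fibroblast cultures, with parallel SRB total-protein staining for overt cytotoxicity. Data fitted in both directions against DMSO baseline.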

[17] = read-out: Vascular cell adhesion molecule 1 (VCAM1), VCAM1 (gene 7412); assay: BSK_hDFCGF_VCAM1: BioMAP Diversity Plus: hDFCGF Assay for Vascular cell adhesion molecule 1 (VCAM1) Biomarker Activity (AID 2283065); details: primary human foreskin fibroblasts; actives raise or lower the signal;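 as to AC50: VCAM-1 protein level quantified by ELISA after 24 h chemical exposure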
Procedure, shortened: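 Human foreskin fibroblast primary cells, chemical exposure 24 h; VCAM-1 by ELISA; bidirectional fit, DMSO = negative control/baseline.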

[18] = read-out: Plasminogen activator inhibitor-1 (PAI1), SERPINE1 (gene 5054); assay: BSK_hDFCGF_PAI1: BioMAP Diversity Plus: hDFCGF Assay for Plasminogen activator inhibitor-1 (PAI1) Biomarker Activity (AID 2283066); details: primary human foreskin fibroblasts; actives raise or lower the signal
Procedure, shortened: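 Human skin fibroblast cultures receive chemical for 24 h before PAI-1 is measured by ELISA; signal changes are fitted bidirectionally against DMSO-treated wells.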

[19] = read-out: Intercellular Adhesion Molecule 1 (ICAM1), ICAM1 (gene 3383); assay: BSK_KF3CT_ICAM1: BioMAP Diversity Plus: KF3CT Assay for Intercellular Adhesion Molecule 1 (ICAM1) Biomarker Activity (AID 2283067); details: primary human keratinocytes with fibroblasts; actives raise or lower the signal
Procedure, shortened: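 ICAM-1 levels are measured by ELISA 24 h after dosing a primary human co-culture of keratinocytes and foreskin fibroblasts. Activity in either direction is fitted relative to DMSO vehicle.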

[20] = read-out: Interferon-gamma inducible Protein 10 (IP10), CXCL10 (gene 3627); assay: BSK_KF3CT_IP10: BioMAP Diversity Plus: KF3CT Assay for Interferon-gamma inducible Protein 10 (IP10) Biomarker Activity (AID 2283068); details: primary human keratinocytes with fibroblasts; actives raise or lower the signal
Procedure, shortened: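 Human keratinocyte plus foreskin fibroblast primary co-culture exposed to test chemical for 24 h; IP-10 measured by ELISA. Concentration-response fitted bidirectionally against DMSO control as baseline.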

Measured: AC50

O=c1[nH]c(=O)[nH]c(=O)[nH]1
inactive: all assays above

CCC(C)(C)c1ccc(O)c(C(C)(C)CC)c1
active: [1] 30 µM | [2] 13 µM | [3] 33.8 µM | [4] 11.4 µM | [5] 6.49 µM | [6] 31.4 µM | [7] 12.2 µM | [8] 7.28 µM | [10] 10.4 µM | [11] 9.6 µM | [12] 8.2 µM | [13] 11.3 µM | [14] 8.53 µM | [15] 8.09 µM | [16] 10.7 µM | [17] 9.33 µM | [18] 7.87 µM | [19] 11.7 µM | [20] 9.69 µM
inactive: [9]

COP(=S)(OC)Oc1ccc(S(=O)(=O)N(C)C)cc1
active: [11] 28.2 µM
inactive: all other assays above

CC(C)(C)c1cc(O)ccc1O
inactive: [1] | [2] | [6]
active: [3] 14.7 µM | [4] 11.2 µM | [5] 4.87 µM | [7] 23.7 µM | [8] 5.6 µM | [9] 5.78 µM | [10] 9.21 µM | [11] 0.472 µM | [12] 5.23 µM | [13] 4.07 µM | [14] 4.45 µM | [15] 4.42 µM | [16] 6.21 µM | [17] 3.31 µM | [18] 5.24 µM | [19] 30.8 µM | [20] 30.1 µM

O=C(O)CCC(F)(C(F)(F)F)C(F)(F)F
active: [1] 17.9 µM | [5] 1.93 µM | [7] 0.25 µM | [12] 5.95 µM | [17] 7.04 µM
inactive: [1] | [2] | [3] | [4] | [5] | [6] | [7] | [8] | [9] | [10] | [11] | [12] | [13] | [14] | [15] | [16] | [17] | [18] | [19] | [20]
